Laboratory results: PubChem BioAssay AID1159580 (chemical genetic matrix, 2015)
The whole screen tested about 5,500 compounds, of which about 2,000 (36%) were called active. Inconclusive results (about 18%) are left out. Rule as the data show it: active = normalized growth mostly below about 0.91 (no sharp cut-off); inconclusive = no clear call, values can overlap the other calls; inactive = mostly above about 0.92. The list shows a part of the results.

Experiment: chemical genetic growth profiling, strain panel (AID 1159580);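 also: tested at 20 µM; growth read once vehicle control cultures reached saturation at 30 °C; 1 = growth at the plate median or of vehicle wells; lower values mean less growth of the strain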
Conditions: growth OD

Measured: normalized growth

COc1cc(C(=O)N2CCOCC2)cc(OC)c1OC
inactive: S. cerevisiae deletion strains, locus YJR075W, strain HOC1, active compounds read low 1 | S. cerevisiae deletion strains, locus YKL009W, strain mrt4, active compounds read low 0.926 | S. cerevisiae deletion strains, locus YKL068W, active compounds read low 0.988 | S. cerevisiae deletion strains, locus YKL160W, strain elf1, active compounds read low 1 | S. cerevisiae deletion strains, locus YKL190W, strain CNB1, active compounds read low 1.01 | S. cerevisiae deletion strains, locus YKR026C, strain gcn3, active compounds read low 0.975 | S. cerevisiae deletion strains, locus YKR091W, strain srl3, active compounds read low 0.977 | S. cerevisiae deletion strains, locus YLL001W, strain dnm1, active compounds read low 0.987 | S. cerevisiae deletion strains, locus YLL026W, active compounds read low 0.984 | S. cerevisiae deletion strains, locus YLL041C, strain sdh2, active compounds read low 0.981 | S. cerevisiae deletion strains, locus YLR027C, strain aat2, active compounds read low 1.01 | S. cerevisiae deletion strains, locus YLR039C, strain RIC1, active compounds read low 1.04 | S. cerevisiae deletion strains, locus YLR058C, strain SHM2, active compounds read low 1.01 | S. cerevisiae deletion strains, locus YLR113W, strain HOG1, active compounds read low 0.999 | S. cerevisiae deletion strains, locus YLR221C, strain rsa3, active compounds read low 0.968 | S. cerevisiae deletion strains, locus YLR258W, strain gsy2, active compounds read low 1.01 | S. cerevisiae deletion strains, locus YLR262C, strain YPT6 (second series), active compounds read low 1.02 | S. cerevisiae deletion strains, locus YLR262C, strain YPT6, active compounds read low 1.06 | S. cerevisiae deletion strains, locus YLR320W, strain mms22, active compounds read low 0.982 | S. cerevisiae deletion strains, locus YLR330W, strain CHS5, active compounds read low 1 | S. cerevisiae deletion strains, locus YLR342W, strain FKS1 (second series), active compounds read low 1.06 | S. cerevisiae deletion strains, locus YLR342W, strain FKS1, active compounds read low 0.967 | S. cerevisiae deletion strains, locus YLR357W, strain rsc2, active compounds read low 0.998 | S. cerevisiae deletion strains, locus YLR370C, strain arc18, active compounds read low 1 | S. cerevisiae deletion strains, locus YLR384C, strain iki3, active compounds read low 0.984 | S. cerevisiae deletion strains, locus YML016C, strain PPZ1, active compounds read low 1.01 | S. cerevisiae deletion strains, locus YML120C, strain ndi1, active compounds read low 0.985 | S. cerevisiae deletion strains, locus YMR058W, strain fet3, active compounds read low 0.987 | S. cerevisiae deletion strains, locus YMR125W, strain sto1, active compounds read low 0.993 | S. cerevisiae deletion strains, locus YMR129W, active compounds read low 0.982 | S. cerevisiae deletion strains, locus YMR205C, strain PFK2, active compounds read low 0.982 | S. cerevisiae deletion strains, locus YMR231W, strain pep5, active compounds read low 0.975 | S. cerevisiae deletion strains, locus YMR263W, strain SAP30, active compounds read low 1 | S. cerevisiae deletion strains, locus YMR307W, strain GAS1, active compounds read low 1.06 | S. cerevisiae deletion strains, locus YNL067W, strain RPL9B, active compounds read low 1 | S. cerevisiae deletion strains, locus YNL071W, strain lat1, active compounds read low 0.987 | S. cerevisiae deletion strains, locus YNL128W, strain TEP1, active compounds read low 1 | S. cerevisiae deletion strains, locus YNL153C, strain GIM3, active compounds read low 0.997 | S. cerevisiae deletion strains, locus YNL183C, strain NPR1, active compounds read low 0.967 | S. cerevisiae deletion strains, locus YNL209W, strain ssb2, active compounds read low 0.981 | S. cerevisiae deletion strains, locus YNL233W, strain BNI4, active compounds read low 0.992 | S. cerevisiae deletion strains, locus YNL248C, strain rpa49, active compounds read low 0.991 | S. cerevisiae deletion strains, locus YNL322C, strain KRE1 (second series), active compounds read low 0.975 | S. cerevisiae deletion strains, locus YNL322C, strain KRE1, active compounds read low 1.01 | S. cerevisiae deletion strains, locus YNR049C, strain mso1, active compounds read low 0.971 | S. cerevisiae deletion strains, locus YNR052C, strain pop2, active compounds read low 1.04 | S. cerevisiae deletion strains, locus YOL006C, strain TOP1, active compounds read low 1.05 | S. cerevisiae deletion strains, locus YOR001W, strain rrp6, active compounds read low 0.967 | S. cerevisiae deletion strains, locus YOR061W, strain CKA2, active compounds read low 1.01 | S. cerevisiae deletion strains, locus YOR069W, strain VPS5, active compounds read low 1.01 | S. cerevisiae deletion strains, locus YOR070C, strain gyp1, active compounds read low 0.982 | S. cerevisiae deletion strains, locus YOR080W, strain dia2, active compounds read low 0.979 | S. cerevisiae deletion strains, locus YOR083W, strain WHI5, active compounds read low 1.01 | S. cerevisiae deletion strains, locus YOR106W, strain vam3, active compounds read low 1.01 | S. cerevisiae deletion strains, locus YOR144C, strain elg1, active compounds read low 1.01 | S. cerevisiae deletion strains, locus YOR231W, strain MKK1, active compounds read low 1.01 | S. cerevisiae deletion strains, locus YOR265W, strain rbl2, active compounds read low 1 | S. cerevisiae deletion strains, locus YOR270C, strain vph1, active compounds read low 0.978 | S. cerevisiae deletion strains, locus YOR290C, strain snf2, active compounds read low 1.01 | S. cerevisiae deletion strains, locus YPL051W, strain arl3, active compounds read low 0.993 | S. cerevisiae deletion strains, locus YPL055C, strain LGE1, active compounds read low 1 | S. cerevisiae deletion strains, locus YPL078C, strain atp4, active compounds read low 0.982 | S. cerevisiae deletion strains, locus YPL106C, strain sse1, active compounds read low 0.998 | S. cerevisiae deletion strains, locus YPL240C, strain hsp82, active compounds read low 1 | S. cerevisiae deletion strains, locus YPL241C, strain CIN2, active compounds read low 1.01 | S. cerevisiae deletion strains, locus YPL256C, strain CLN2, active compounds read low 1.07 | S. cerevisiae deletion strains, locus YPR141C, strain kar3, active compounds read low 1.03 | S. cerevisiae strains, strain wild type, active compounds read low 1.01
active: S. cerevisiae deletion strains, locus YKL085W, strain MDH1 (second series), active compounds read low 0.353 | S. cerevisiae deletion strains, locus YKL085W, strain MDH1, active compounds read low 0.353 | S. cerevisiae deletion strains, locus YKR001C, strain vps1, active compounds read low 0.127 | S. cerevisiae deletion strains, locus YLR102C, strain apc9, active compounds read low 0.102 | S. cerevisiae deletion strains, locus YLR268W, strain sec22, active compounds read low 0.0891 | S. cerevisiae deletion strains, locus YLR371W, strain rom2, active compounds read low 0.0857 | S. cerevisiae deletion strains, locus YLR418C, strain cdc73, active compounds read low 0.102 | S. cerevisiae deletion strains, locus YML032C, strain rad52, active compounds read low 0.845 | S. cerevisiae deletion strains, locus YML124C, strain tub3, active compounds read low 0.158 | S. cerevisiae deletion strains, locus YMR078C, strain ctf18, active compounds read low 0.205 | S. cerevisiae deletion strains, locus YMR223W, strain ubp8, active compounds read low 0.0851 | S. cerevisiae deletion strains, locus YNL250W, strain rad50, active compounds read low 0.531 | S. cerevisiae deletion strains, locus YNL271C, strain bni1, active compounds read low 0.214 | S. cerevisiae deletion strains, locus YNL298W, strain CLA4, active compounds read low 0.456 | S. cerevisiae deletion strains, locus YNL307C, strain MCK1, active compounds read low 0.0679 | S. cerevisiae deletion strains, locus YOL147C, strain pex11, active compounds read low 0.829 | S. cerevisiae deletion strains, locus YOR136W, strain idh2, active compounds read low 0.0963 | S. cerevisiae deletion strains, locus YOR184W, strain ser1, active compounds read low 0.0727 | S. cerevisiae deletion strains, locus YOR316C, strain cot1, active compounds read low 0.0956 | S. cerevisiae deletion strains, locus YPR119W, strain clb2, active compounds read low 0.143 | S. cerevisiae deletion strains, locus YPR163C, strain tif3, active compounds read low 0.0748 | S. cerevisiae deletion strains, locus YPR167C, strain met16, active compounds read low 0.0923 | S. cerevisiae deletion strains, strain wtn01, active compounds read low 0.0623
